Drawing on PubChem BioAssay (EPA / NIEHS), this text covers AC50 and outcome for 38 molecules.

“And” between values parts separate entries of the source, which are not always exact repeats. Equal values may be shown once. Records with an inconclusive call do not appear. Some compounds were tested as several samples or in several runs, with calls that do not always agree. The source made the active and inactive calls. The calls were made as follows: active = hit-call score of the fitted dose curve at least 0.9, where 1 is the maximum; inconclusive = response in the unintended direction; inactive = score below 0.9.

Experiment [1] relates to guinea pig Dopamine Transporter (DAT), gene 100714898. Description: NVS_TR_gDAT: NovaScreen (NVS) Transporter Assay for guinea pig Dopamine Transporter (DAT) (AID 2283369).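 Also: active compounds lower bound radioligand signal relative to DMSO.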 An outline of the steps: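 Radioligand displacement on membranes from guinea pig striatum, 2 h exposure, bound label counted by filtration and scintillation. Tested at 25 uM in duplicate, then actives in concentration series to 50 uM; DMSO as negative control.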

Experiment [2] deals with rat Norepinephrine Transporter (NET), gene 83511. Kind of experiment: NVS_TR_rNET: NovaScreen (NVS) Transporter Assay for rat Norepinephrine Transporter (NET) (AID 2283373). Here is the method:
(§1) NVS_TR_rNET is a biochemical, single-readout assay that uses extracted gene-proteins from Rat forebrain membranes in a tissue-based cell-free assay. Measurements were taken 1 hour after chemical dosing in a 48-well plate.NVS_TR_rNET is one of one assay component(s) measured or calculated from the NVS_TR_rNET assay. It is designed to make measurements of radioligand binding, a form of binding reporter, as detected with scintillation counting signals by Filter-based radiodetection technology.Data from the assay component NVS_TR_rNET was analyzed into 1 assay endpoint. This assay endpoint, NVS_TR_rNET, was analyzed in the positive analysis fitting direction relative to DMSO as the negative control and baseline of activity. Using a type of binding reporter, loss-of-signal activity can be used to understand changes in the binding as they relate to the gene Slc6a2. Furthermore, this assay endpoint can be referred to as a primary readout, because the performed assay has only produced 1 assay endpoint. To generalize the intended target to other relatable targets, this assay endpoint is annotated to the transporter intended target family, where the subfamily is neurotransmitter transporter.
Binding assays used specific radioligands (tritiated, iodinated) with non-radioactive competitive displacement ligands in agonist or antagonist protocols (as indicated) and various reference compounds and inhibitors to titrate specific binding to receptors and transporters. Most enzyme assays (CYPs, kinases, phosphatases, proteases, HDACs) used recombinant protein and specific substrates (fluorescence mostly, some colorimetric and radioactive) and inhibitors, followed by a biochemical separation of substrate and product. All assays for the biochemical HTS were initially run in duplicate at a single concentration (10 uM for CYP450 assays and 25 uM for all others). […] Each assay was run with positive and negative controls, and concurrent controls on every plate. […]

Experiment [3] concerns the target human Dopamine Transporter (DAT), SLC6A3 (gene 6531) (UniProt Q01959). Description: NVS_TR_hDAT: NovaScreen (NVS) Transporter Assay for human Dopamine Transporter (DAT) (AID 2283374).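 Also: activity means loss of bound radioligand signal relative to DMSO.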 An outline of the steps:
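Test chemicals were first screened in duplicate at 25 uM, with actives retested as concentration series. Displacement of a specific radioligand from cell-free human dopamine transporter was measured after 1 h by filtration and scintillation counting.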

Experiment [4] has as its target Peroxisome proliferator-activated receptor gamma (Homo sapiens) (UniProt P37231). Description: NVS_NR_hPPARg: NovaScreen (NVS) Nuclear Receptor Binding Assay for human Peroxisome Proliferator-activated Receptor gamma (PPARg) (AID 2283370). An outline of the steps:
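Fluorescence polarization readout of ligand binding to extracted human PPARg, measured at 2 h. Duplicate single-point screen at 25 uM, then concentration-series retesting; activity defined as signal loss versus DMSO.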

For experiment [5], the target named is Nuclear receptor subfamily 1 group I member 2 (Homo sapiens) (UniProt O75469). Kind of experiment: NVS_NR_hPXR: NovaScreen (NVS) Nuclear Receptor Binding Assay for human Pregnane X Receptor (PXR) (AID 2283365).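 Also: a drop in FRET signal versus DMSO baseline means the compound binds.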 An outline of the steps:
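Human PXR binding measured by TR-FRET in a cell-free format, 2 h exposure. Single-concentration duplicates at 25 uM preceded concentration-response retests of actives; endpoint fitted positively relative to DMSO, loss of signal indicating binding.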

Experiment [6] deals with guinea pig Sigma Receptor, Non-selective Binding, SIGMAR1 (gene 100135589) (UniProt Q60492). Kind of experiment: NVS_OR_gSIGMA_NonSelective: NovaScreen (NVS) Nuclear Receptor Binding Assay for guinea pig Sigma Receptor, Non-selective Binding (AID 2283367). An outline of the steps: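 gp brain membr., radioligand displacement, 1 h, filtration + scint. counting; DMSO = baseline; 25 uM x2 primary, conc.-response confirm.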
guinea pig Sigma Receptor, Non-selective Binding, SIGMAR1 (gene 100135589), sequence (Q60492 whole entry, looked up): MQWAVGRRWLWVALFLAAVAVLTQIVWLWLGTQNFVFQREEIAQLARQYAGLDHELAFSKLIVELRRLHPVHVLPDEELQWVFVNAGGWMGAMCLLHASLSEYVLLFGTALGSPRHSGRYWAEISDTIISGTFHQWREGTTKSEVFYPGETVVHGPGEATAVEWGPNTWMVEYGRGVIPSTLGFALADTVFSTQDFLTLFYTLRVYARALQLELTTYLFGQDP

The target of experiment [7] is rat Androgen Receptor (AR), Ar (gene 24208) (UniProt P15207). Kind of experiment: NVS_NR_rAR: NovaScreen (NVS) Nuclear Receptor Binding Assay for rat Androgen Receptor (AR) (AID 2283366). An outline of the steps:
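Cell-free radioligand binding on extracts of prostate from testosterone-pretreated rats, read by filter-based scintillation counting 18 h after dosing. Loss of bound signal fitted positively versus DMSO; primary screen in duplicate at 25 uM, actives followed up in concentration series.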

The target in experiment [8] is human Serotonin Transporter (SERT), SLC6A4 (gene 6532) (UniProt P31645). Kind of experiment: NVS_TR_hSERT: NovaScreen (NVS) Transporter Assay for human Serotonin Transporter (SERT) (AID 2283372). On the procedure: as §1, with “NVS_TR_hSERT” for “NVS_TR_rNET”, “Human platelet” for “Rat forebrain”, “96-well plate.NVS_TR_hSERT” for “48-well plate.NVS_TR_rNET”, “NVS_TR_hSERT,” for “NVS_TR_rNET,”, “SLC6A4.” for “Slc6a2.”
human Serotonin Transporter (SERT), SLC6A4 (gene 6532), sequence (P31645 whole entry, looked up): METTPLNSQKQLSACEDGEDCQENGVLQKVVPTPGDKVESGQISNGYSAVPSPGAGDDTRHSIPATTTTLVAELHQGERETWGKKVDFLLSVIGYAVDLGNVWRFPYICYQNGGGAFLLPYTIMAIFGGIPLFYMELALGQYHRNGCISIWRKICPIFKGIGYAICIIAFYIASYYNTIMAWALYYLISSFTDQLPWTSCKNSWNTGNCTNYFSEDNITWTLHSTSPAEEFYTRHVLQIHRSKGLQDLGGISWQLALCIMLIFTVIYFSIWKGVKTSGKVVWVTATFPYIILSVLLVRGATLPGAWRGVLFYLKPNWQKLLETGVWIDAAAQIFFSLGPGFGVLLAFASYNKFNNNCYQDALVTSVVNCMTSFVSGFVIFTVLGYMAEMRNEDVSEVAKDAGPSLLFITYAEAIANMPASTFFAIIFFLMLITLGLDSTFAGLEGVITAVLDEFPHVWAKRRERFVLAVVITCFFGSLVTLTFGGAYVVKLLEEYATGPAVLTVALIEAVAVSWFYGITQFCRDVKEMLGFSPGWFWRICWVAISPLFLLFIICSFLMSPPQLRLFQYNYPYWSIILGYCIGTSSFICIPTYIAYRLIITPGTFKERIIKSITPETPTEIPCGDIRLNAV
Binding assays used specific radioligands (tritiated, iodinated) with non-radioactive competitive displacement ligands in agonist or antagonist protocols (as indicated) and various reference compounds and inhibitors to titrate specific binding to receptors and transporters. Most enzyme assays (CYPs, kinases, phosphatases, proteases, HDACs) used recombinant protein and specific substrates (fluorescence mostly, some colorimetric and radioactive) and inhibitors, followed by a biochemical separation of substrate and product. All assays for the biochemical HTS were initially run in duplicate at a single concentration (10 uM for CYP450 assays and 25 uM for all others). […] Each assay was run with positive and negative controls, and concurrent controls on every plate. The follow-up (secondary) screen tested active chemical-pairs in concentration series, as well as a few additional assays not tested in the primary screen, some selected negative inactives, and several cases re-run in the concentration series for confirmatory purposes.

The target in experiment [9] is rat Serotonin Transporter (SERT), Slc6a4 (gene 25553) (UniProt P31652). Description: NVS_TR_rSERT: NovaScreen (NVS) Transporter Assay for rat Serotonin Transporter (SERT) (AID 2283375). An outline of the steps: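 Radioligand binding with competitive displacement on rat forebrain membrane preparations, counted by filtration and scintillation after 1 h. Primary single-point duplicates at 25 uM; active chemicals followed up in concentration-response. DMSO served as baseline.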
rat Serotonin Transporter (SERT), Slc6a4 (gene 25553), sequence (P31652 whole entry, looked up): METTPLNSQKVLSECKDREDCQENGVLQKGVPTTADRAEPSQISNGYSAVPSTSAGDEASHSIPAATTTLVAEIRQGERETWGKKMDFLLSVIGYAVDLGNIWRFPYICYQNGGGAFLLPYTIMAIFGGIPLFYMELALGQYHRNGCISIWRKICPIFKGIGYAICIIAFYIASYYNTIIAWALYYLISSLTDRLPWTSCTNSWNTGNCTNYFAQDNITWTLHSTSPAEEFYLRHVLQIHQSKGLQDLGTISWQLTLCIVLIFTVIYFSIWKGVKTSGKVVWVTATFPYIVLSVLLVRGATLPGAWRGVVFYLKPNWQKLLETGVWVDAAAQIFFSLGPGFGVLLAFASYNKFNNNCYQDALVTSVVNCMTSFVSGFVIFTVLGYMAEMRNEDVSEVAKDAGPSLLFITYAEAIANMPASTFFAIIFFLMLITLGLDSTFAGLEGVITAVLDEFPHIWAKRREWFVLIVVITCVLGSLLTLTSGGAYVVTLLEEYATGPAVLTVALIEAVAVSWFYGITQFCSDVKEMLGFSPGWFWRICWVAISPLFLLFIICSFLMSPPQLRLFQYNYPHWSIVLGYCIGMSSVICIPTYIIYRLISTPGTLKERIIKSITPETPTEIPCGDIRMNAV

Experiment [10] concerns the target human Adenosine Transporter (Adot), SLC29A1 (gene 2030) (UniProt Q99808). Description: NVS_TR_hAdoT: NovaScreen (NVS) Transporter Assay for human Adenosine Transporter (Adot) (AID 2283368). An outline of the steps:
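U937-derived membranes, cell-free radioligand binding, filter scintillation 1 h after dosing. 25 uM duplicate screen; hits (e.g. 30% inhibition) run in concentration-response up to 50 uM; loss of signal versus DMSO.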

rat Androgen Receptor (AR), Ar (gene 24208), sequence (P15207 whole entry, looked up): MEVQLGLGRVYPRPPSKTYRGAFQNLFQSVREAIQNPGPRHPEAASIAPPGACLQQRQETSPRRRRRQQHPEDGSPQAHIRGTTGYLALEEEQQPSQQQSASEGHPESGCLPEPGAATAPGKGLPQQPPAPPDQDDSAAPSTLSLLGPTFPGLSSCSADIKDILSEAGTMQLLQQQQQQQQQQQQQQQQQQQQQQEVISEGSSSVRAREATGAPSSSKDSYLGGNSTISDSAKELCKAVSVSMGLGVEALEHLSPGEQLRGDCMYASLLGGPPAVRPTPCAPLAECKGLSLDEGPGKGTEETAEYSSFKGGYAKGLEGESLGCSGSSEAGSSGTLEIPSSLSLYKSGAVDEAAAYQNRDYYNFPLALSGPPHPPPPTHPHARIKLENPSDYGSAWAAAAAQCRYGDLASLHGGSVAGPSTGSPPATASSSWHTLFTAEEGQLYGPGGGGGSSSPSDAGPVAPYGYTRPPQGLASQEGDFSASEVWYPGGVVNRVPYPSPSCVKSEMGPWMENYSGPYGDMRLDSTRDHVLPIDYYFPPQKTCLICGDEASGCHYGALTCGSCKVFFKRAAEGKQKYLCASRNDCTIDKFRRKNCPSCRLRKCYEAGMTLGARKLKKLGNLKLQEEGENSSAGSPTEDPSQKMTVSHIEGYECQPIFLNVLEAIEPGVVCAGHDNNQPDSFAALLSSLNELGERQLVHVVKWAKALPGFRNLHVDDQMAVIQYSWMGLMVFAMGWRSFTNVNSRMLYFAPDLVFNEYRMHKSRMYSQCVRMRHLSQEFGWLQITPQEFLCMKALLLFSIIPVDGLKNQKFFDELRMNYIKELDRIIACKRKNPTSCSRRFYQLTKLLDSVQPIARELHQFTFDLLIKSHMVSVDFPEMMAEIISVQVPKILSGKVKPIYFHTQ
Peroxisome proliferator-activated receptor gamma (Homo sapiens), sequence (P37231 whole entry, looked up): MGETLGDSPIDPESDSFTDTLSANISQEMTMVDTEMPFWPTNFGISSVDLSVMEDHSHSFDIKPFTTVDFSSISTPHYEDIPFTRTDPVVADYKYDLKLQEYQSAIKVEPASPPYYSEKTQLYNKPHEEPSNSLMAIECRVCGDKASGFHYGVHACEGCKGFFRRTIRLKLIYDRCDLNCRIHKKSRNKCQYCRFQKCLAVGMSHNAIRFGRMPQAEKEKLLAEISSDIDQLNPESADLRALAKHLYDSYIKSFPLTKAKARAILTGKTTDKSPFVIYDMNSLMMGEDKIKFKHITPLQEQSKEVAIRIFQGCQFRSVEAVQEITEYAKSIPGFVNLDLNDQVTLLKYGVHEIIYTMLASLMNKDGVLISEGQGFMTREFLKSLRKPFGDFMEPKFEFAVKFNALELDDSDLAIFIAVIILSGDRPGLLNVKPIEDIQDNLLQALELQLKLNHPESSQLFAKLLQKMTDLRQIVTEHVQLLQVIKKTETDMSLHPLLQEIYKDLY
human Adenosine Transporter (Adot), SLC29A1 (gene 2030), sequence (Q99808 whole entry, looked up): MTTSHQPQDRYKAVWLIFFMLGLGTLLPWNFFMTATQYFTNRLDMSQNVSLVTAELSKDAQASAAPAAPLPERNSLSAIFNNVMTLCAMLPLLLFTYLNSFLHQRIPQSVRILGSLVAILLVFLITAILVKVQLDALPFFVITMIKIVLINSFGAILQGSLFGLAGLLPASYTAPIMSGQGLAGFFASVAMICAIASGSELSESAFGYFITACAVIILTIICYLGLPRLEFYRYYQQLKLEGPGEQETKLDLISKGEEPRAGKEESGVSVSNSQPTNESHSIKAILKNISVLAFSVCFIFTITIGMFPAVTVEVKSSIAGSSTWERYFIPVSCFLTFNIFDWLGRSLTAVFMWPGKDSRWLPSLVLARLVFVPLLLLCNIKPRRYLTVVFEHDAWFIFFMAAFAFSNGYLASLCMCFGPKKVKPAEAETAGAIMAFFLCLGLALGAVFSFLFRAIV
human Dopamine Transporter (DAT), SLC6A3 (gene 6531), sequence (Q01959 whole entry, looked up): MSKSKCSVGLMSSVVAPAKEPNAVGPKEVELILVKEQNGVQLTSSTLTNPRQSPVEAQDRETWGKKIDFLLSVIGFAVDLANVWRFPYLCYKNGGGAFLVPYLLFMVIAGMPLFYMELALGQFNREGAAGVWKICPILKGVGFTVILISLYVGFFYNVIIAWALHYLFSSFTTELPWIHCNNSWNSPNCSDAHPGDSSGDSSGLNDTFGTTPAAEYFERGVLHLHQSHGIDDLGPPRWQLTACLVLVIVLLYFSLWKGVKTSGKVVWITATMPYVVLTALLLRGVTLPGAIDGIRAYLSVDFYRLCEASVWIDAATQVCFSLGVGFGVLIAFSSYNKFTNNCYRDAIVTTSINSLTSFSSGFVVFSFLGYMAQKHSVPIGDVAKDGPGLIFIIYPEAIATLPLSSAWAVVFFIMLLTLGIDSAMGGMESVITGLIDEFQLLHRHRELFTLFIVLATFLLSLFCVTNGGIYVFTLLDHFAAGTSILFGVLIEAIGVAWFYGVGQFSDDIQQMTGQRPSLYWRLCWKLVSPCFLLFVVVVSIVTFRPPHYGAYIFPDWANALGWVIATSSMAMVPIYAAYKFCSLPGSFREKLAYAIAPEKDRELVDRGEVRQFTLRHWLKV
Nuclear receptor subfamily 1 group I member 2 (Homo sapiens), sequence (O75469 whole entry, looked up): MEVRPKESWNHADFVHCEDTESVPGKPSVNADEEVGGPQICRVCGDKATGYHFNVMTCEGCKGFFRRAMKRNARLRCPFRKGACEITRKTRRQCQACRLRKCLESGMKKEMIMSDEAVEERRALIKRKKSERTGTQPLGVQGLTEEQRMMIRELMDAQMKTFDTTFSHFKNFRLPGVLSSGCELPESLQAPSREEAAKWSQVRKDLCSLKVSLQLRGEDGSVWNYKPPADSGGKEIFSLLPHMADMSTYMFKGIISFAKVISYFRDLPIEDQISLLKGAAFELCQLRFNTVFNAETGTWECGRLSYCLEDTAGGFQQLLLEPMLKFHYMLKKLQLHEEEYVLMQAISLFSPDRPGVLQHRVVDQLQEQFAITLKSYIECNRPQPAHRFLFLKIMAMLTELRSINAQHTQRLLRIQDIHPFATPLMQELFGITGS

One may read the AC50 as the concentration at which the activity in the assay is half-maximal. Consider `CC1=C(C(=O)Nc2ccccc2)SCCO1`, for which the results for the AC50 in [1], in experiment [2] and in experiment [3] were 13.9 µM (active), 8.37 µM (active) and 9.69 µM (active), respectively.

Consider `COC(=O)c1ccccc1C(=O)OC`, for which, in [4], the molecule was called inactive.

Take `CCCCC(CC)COC(=O)c1ccccc1C(=O)OCC(CC)CCCC` (configuration not stated): the molecule was called inactive in experiment [4].

In the case of `C=CC1(C)OC(=O)N(c2cc(Cl)cc(Cl)c2)C1=O` (configuration not stated), in experiment [4], the molecule was classed as inactive.

With `Cc1c(F)c(F)c(COC(=O)C2C(/C=C(\Cl)C(F)(F)F)C2(C)C)c(F)c1F` (configuration not stated), the AC50 in [3] is 8.33 µM (active).

Turning to `CNC(=S)S`, the molecule was classed as inactive in experiment [5] and in experiment [6].

In the case of `C#CCOS(=O)OC1CCCCC1Oc1ccc(C(C)(C)C)cc1` (configuration not stated), the values for the AC50 in experiment [1] and in experiment [3] were 15.6 µM (active) and 9.17 µM (active), respectively. In addition, in [4], the molecule was classed as inactive.

Take `CCON=C(CC)C1=C(O)CC(c2c(C)cc(C)cc2C)CC1=O` (configuration not stated): in experiment [6], the result was inactive.

In the case of `CCCCNC(=O)n1c(NC(=O)OC)nc2ccccc21`, in [2], the result was inactive.

Turning to `CC1COC(Cn2cncn2)(c2ccc(Oc3ccc(Cl)cc3)cc2Cl)O1` (configuration not stated), the AC50 in [6] is 1.27 µM (active); in experiment [1] it was 12.3 µM (active); in experiment [3] it was 2.93 µM (active).

For `CCCCOC(=O)c1ccccc1C(=O)OCCCC`, the call in [5], in experiment [1], in experiment [4] and in [3] was inactive. Moreover, in [1], the AC50 is 19.5 µM (active).

`CCNc1nc(Cl)nc(NC(C)C)n1`: the call in experiment [4] was inactive.

`CCOC(=O)CC(SP(=S)(OC)OC)C(=O)OCC` (configuration not stated): the molecule was classed as inactive in experiment [7] and in [4]. For the same molecule, in experiment [6], the AC50 is 11.4 µM (active).

Turning to `CCCN(CCC)c1c([N+](=O)[O-])cc(S(N)(=O)=O)cc1[N+](=O)[O-]`, the AC50 was 6.68 µM (active) in [5] and 0.0071 µM (active) in experiment [4]. In addition, the molecule was called inactive in experiment [4].

With `COC(=O)C(C)Oc1ccc(Oc2ccc(Cl)cc2Cl)cc1` (configuration not stated), the result in experiment [1] was inactive. For the same molecule, in experiment [3], the AC50 was 14.2 µM (active) and the call was inactive.

As to `CCc1nn(C)c(C(=O)NCc2ccc(C(C)(C)C)cc2)c1Cl`, the AC50 in experiment [6] is 16.2 µM (active); in experiment [3], 6.22 µM (active).

With `CON(C)C(=O)Nc1ccc(Cl)c(Cl)c1`, the call in experiment [5] and in [4] was inactive. Also, the AC50 in experiment [6] is 12 µM (active); in experiment [3], 13.4 µM (active).

In the case of `C=CCC1=C(C)C(OC(=O)C2C(C=C(C)C)C2(C)C)CC1=O` (configuration not stated), the AC50 in experiment [1] is 26.2 µM (active); in [4], 39.1 µM (active); in experiment [3], 7.76 µM (active) and 487 nM (active) and 23.7 µM (active). The molecule was called inactive in [1], in experiment [4] and in experiment [3].

For `OC(c1ccc(Cl)cc1)(c1cncnc1)c1ccccc1Cl` (configuration not stated), the result in experiment [6] was inactive. For the same molecule, the AC50 in experiment [3] is 0.944 µM (active).

As to `COP(N)(=O)SC` (configuration not stated), the outcome in experiment [4] was inactive.

As for `N#Cc1nn(-c2c(Cl)cc(C(F)(F)F)cc2Cl)c(N)c1S(=O)C(F)(F)F` (configuration not stated), the outcome in experiment [6] and in experiment [4] was inactive.

For the molecule `CCNc1nc(Cl)nc(NCC)n1`, the result in [4] was inactive.

Take `COc1ccc(C(c2ccc(OC)cc2)C(Cl)(Cl)Cl)cc1`: the call in experiment [5], in [4] and in experiment [3] was inactive. Also, in [1], the AC50 was 14 µM (active).

On to `COc1nc(NC(C)C)nc(NC(C)C)n1`, for which the molecule was classed as inactive in experiment [8] and in [9].

`CCOc1cc(Oc2ccc(C(F)(F)F)cc2Cl)ccc1[N+](=O)[O-]`: the AC50 in experiment [3] was 6.37 µM (active).

Turning to `CCCCNC(=O)OCC#CI`, in experiment [4], the outcome was inactive.

With `Cc1ccc(-c2c(Cl)nc(C#N)n2S(=O)(=O)N(C)C)cc1`, the molecule was called inactive in experiment [4].

With `COc1cnc(OC)n2nc(NS(=O)(=O)c3c(OCC(F)F)cccc3C(F)(F)F)nc12`, in experiment [4], the call was inactive.

With `Fc1ccc(Oc2ccnc3cc(Cl)cc(Cl)c23)cc1`, the AC50 in experiment [1] is 13.8 µM (active); in experiment [3], 9.77 µM (active).

On to `CCCC1COC(Cn2cncn2)(c2ccc(Cl)cc2Cl)O1` (configuration not stated), for which the call in [5], in experiment [7] and in experiment [4] was inactive. Besides, the AC50 in [6] was 25 µM (active).

On to `C=CCC1=C(C)[C@@H](OC(=O)[C@@H]2[C@@H](C=C(C)C)C2(C)C)CC1=O`, for which the molecule was called inactive in experiment [5]. Besides, the figures for the AC50 in experiment [6], in [1] and in [3] were 37.4 µM (active), 20.3 µM (active) and 18.6 µM (active), respectively.

Take `O=C(O)COc1nc(Cl)c(Cl)cc1Cl`: the molecule was classed as inactive in [4].

Turning to `Cc1cc(Cl)ccc1OCC(=O)O`, the call in experiment [4], in experiment [8] and in experiment [9] was inactive.

As for `COc1nc(C)nc(NC(=O)NS(=O)(=O)c2ccccc2CCC(F)(F)F)n1`, the AC50 in experiment [10] was 85.5 nM (active). Besides, the molecule was called inactive in [10], in [4], in experiment [8] and in experiment [9].

As to `CO/C=C(/C(=O)OC)c1ccccc1Oc1cc(Oc2ccccc2C#N)ncn1`, the result in experiment [5], in experiment [7], in experiment [10], in [4] and in experiment [3] was inactive.

For the molecule `Oc1ccccc1-c1ccccc1`, the AC50 in experiment [5] was 15.7 µM (active). In addition, the result in [4] and in [2] was inactive.

Turning to `O=C(Nc1ccccc1)Nc1ccnc(Cl)c1`, the call in experiment [8] and in experiment [9] was inactive.

Consider `N#CC(CCc1ccc(Cl)cc1)(Cn1cncn1)c1ccccc1` (configuration not stated), for which the molecule was called inactive in experiment [7] and in experiment [10]. In addition, the AC50 in [3] is 7.06 µM (active).
